# Compounds with a hit are over-represented: about 19% of the library has one in this group of screens.
# DT40 TDP1 CPT – DT40-hTDP1 cell growth loss with CPT; chicken DT40 Tdp1-/-;hTDP1 cells + 20 nM CPT, ATP luminescence, 48 h; Potency, µM (top dose mostly 46.2 µM), for inactives: at the highest dose activity change, negative = growth inhibition, hits mostly inhibitors; hit rate 12% among 420,000; AID 686979; also: potency is read from the fitted curve at half-maximal effect; nearly all actives have a fitted effect of over 55% in size
#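 Chicken DT40 Tdp1-/- cells stably complemented with human TDP1 were seeded at 400 cells/well in medium containing 20 nM camptothecin, exposed to pin-transferred compounds, and grown at 37 °C for at least 48 hr. Viability was read as ATP luminescence.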
# HT1080-NT tox – kills 2HG-producing HT-1080-NT fibrosarcoma cells; HT-1080-NT fibrosarcoma viability, CellTiter-Glo ATP luminescence, 48 h; Potency, µM (series often up to 46.1 µM), for the others: at the top dose activity, negative = less viability, most hits filed as cytotoxic; hit rate 1.6% among 360,000; AID 686970;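 also: NT is the 2HG producing partner of a matched IDH1 knockdown line; potency is read from the fitted curve at half-maximal effect; 0% = DMSO-treated cells and -100% = media-only wells without cells; nearly all actives have a fitted effect of over 55% in size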
#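 Fibrosarcoma NT cells, 750 per well in 5% FBS RPMI, were exposed to compound for 48 hours. Viability: CellTiter-Glo luminescence.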
# IL1B secr inh – blocks inflammasome-driven IL-1 beta release | THP-1 LPS/ATP IL-1B secretion, AlphaLISA, 16 h; hits give low values | activity change, % at 57.5 µM | hit rate 4.7% among 360,000; in the data active = activity change below about -50%; inconclusive = mostly about -30% to -49%
#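 Secreted IL-1B measured by AlphaLISA bead assay after 16 h compound exposure of THP-1 cells; compounds (final up to 57.5 uM) added 1 h before LPS (250 ng/mL) and ATP (1.25 mM) stimulation; lower signal means less secretion.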
# HT1080 IDH1KD tx – toxicity to HT-1080 IDH1 knockdown cells (counter line) | HT-1080 IDH1 knockdown viability, ATP luminescence, 48 h | Potency, µM (top dose mostly 46.1 µM), for inactives: top-dose activity, negative = toxicity, most hits filed as cytotoxic | hit rate 2% among 360,000;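 also: potency is read from the fitted curve at half-maximal effect; 0% = DMSO wells and -100% = cell-free medium wells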
#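 CellTiter-Glo luminescence after 48 h compound exposure at 37 degrees C of IDH1-knockdown HT-1080 cells in 5% FBS RPMI. %Activity scaled between DMSO wells and cell-free media wells, with curves fitted and assigned curve classes.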
# DT40 TDP1 no CPT – qHTS for Inhibitors of human tyrosyl-DNA phosphodiesterase 1 (TDP1): qHTS in cells in absence of CPT | DT40 Tdp1-/- hTDP1 cells, no CPT, ATP luminescence, 48 h | Potency, µM (series often up to 46.2 µM), inactives show at the top dose activity change, negative = growth inhibition, hits mostly inhibitors | hit rate 15% among 420,000 | AID 686978, 2013; also: potency is read from the fitted curve at half-maximal effect; nearly all actives have a fitted effect of over 55% in size
#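 No-CPT arm: Tdp1-/-;hTDP1 DT40 cells (400/well) plus compounds, incubated ≥48 hr at 37 °C. Readout CellTiter-Glo luminescence.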
# * = called active by the depositor; ? = inconclusive; · = no result shown. Unless noted, calls follow the shape of the dose curve; as a rule, active = well fitted curve in the direction sought with a large enough effect; inconclusive = small, poorly fitted or top-dose-only effect, or another doubt; inactive = no such curve, though single readings can be large; an effect the other way counts as inactive or inconclusive. Unless noted, % is scaled to controls: 0 for no effect and ±100 for the full control effect.
SMILES,DT40 TDP1 CPT,HT1080-NT tox,IL1B secr inh,HT1080 IDH1KD tx,DT40 TDP1 no CPT
CCC1CCCCN1CCCNC(=O)c1nn(C)c2c1CS(=O)(=O)c1ccccc1-2 (configuration not stated),10.2%,-3.4%,-4.1,3.2%,26.8%
S=C(NCc1ccco1)Nc1ccc(Oc2ccccc2)cc1,?,-5.9%,-6.8,1.5%,?
CN(CCCNC(=O)c1cn(C)c2ccc(S(=O)(=O)N(C)C)cc2c1=O)c1ccccc1,18.4µM*,0.0%,10.6,7.3%,?
O=C(NN=Cc1ccccc1O)C(O)c1ccccc1 (configuration not stated),?,-23.4%,126.5,?,20.6µM*
Cc1nc(CCNC(=O)Cc2ccccc2)cs1,-2.2%,9.1%,1.5,14.5%,0.0%
Fc1ccc(N2CCN(Cc3nnc(-c4ccccc4)o3)CC2)cc1,-35.1%,-0.9%,9.8,3.6%,-13.9%
COc1ccc(/C=C2\SC(=S)N(CC(=O)NC3CCS(=O)(=O)C3)C2=O)cc1 (configuration not stated),-4.5%,-0.6%,25.7,-1.6%,5.6%
CCN(C(=O)/C=C/c1ccc2c(c1)OCO2)c1ccccc1,?,21.1%,-3.9,16.0%,?
O=C(c1ccc(Cn2c(=O)[nH]c3ccccc3c2=O)cc1)N1CCN(c2ccc(Cl)cc2)CC1,23.1µM*,?,-25.3,?,16.4µM*
COCCNCc1ccccc1,?,25.7%,25.3,-2.6%,?
CSc1nnc(CNC(=O)c2cccc3ccccc23)n1-c1ccccc1C,19.9%,·,·,·,0.5%
COc1ccc([C@@H]2C=C(C(=O)O)O[C@H](OCCCCO)C2)cc1,5.6%,10.6%,-5.6,11.5%,-7.2%
O=C(Nc1nc(-c2ccccc2)cs1)C1CCCN(S(=O)(=O)c2ccccc2)C1 (configuration not stated),6.51µM*,?,-8.0,?,6.51µM*
C[C@@H](CSc1ccc(Br)cc1)CN1CC[C@H](O)CCC1=O,12.6µM*,-0.6%,20.7,-5.5%,12.6µM*
CCCCCOC(=O)c1[nH]c2c(c1C)C(=O)CC(c1ccco1)C2 (configuration not stated),0.184µM*,0.103µM*,78.7,0.0164µM*,0.164µM*
CCn1cc(CCC(=O)NC2CCCC2)c2ccccc21,3.2%,?,-8.9,13.2%,-8.1%
COc1ccc(-c2[nH]ncc2/C=N\NC(=O)c2ccc(Br)o2)cc1OC,-10.6%,1.8%,-4.3,0.4%,-21.8%
Cc1cc(C)cc(NC(=O)OCCN2CCN(Cc3ccccc3)CCC2=O)c1,-22.9%,-0.5%,-0.8,-0.4%,23.1µM*

# Bioassay records (PubChem)
